PubChem BioAssay (Tox21)
Records with an inconclusive call do not appear. Activity calls are given as the source filed them. Unless noted, calls follow the shape of the dose curve; as a rule, active = well fitted curve in the direction sought with a large enough effect in the repeat runs; inconclusive = weak or mixed curves; inactive = no such curve, though single readings can be large; an effect the other way counts as inactive or inconclusive.

What was measured:
[1] = qHTS assay to identify small molecule antagonists of the estrogen related receptor (ERR) signaling pathway - cell viability counter screen (AID 1224818); also: potency is read from the fitted curve at half-maximal effect
Summary of the method: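 ERR cells, 2,000 per well, compound added after 6 h and incubated 17.5 h at 37 C. Viability read by CellTiter-Fluor fluorescence after a further 30 min at 37 C.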

[2] = qHTS assay to identify small molecule antagonists of the estrogen related receptor (ERR) signaling pathway (AID 1224819;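 also: luminescence from an ERR-driven luciferase reporter measured with One-Glo reagent; series mostly up to about 46 µM; nearly all actives have a fitted effect of over 50% in size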)
Summary of the method: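 ERR reporter cell line (NTP) plated at 2,000 cells/well, settled 6 h at 37C/5% CO2, then exposed to LOPAC compounds for 18 h at 37C. One-Glo luciferase luminescence read after 30 min at room temperature.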

[3] = qHTS assay to identify small molecule agonists of the estrogen related receptor (ERR) signaling pathway (AID 1224820)
Summary of the method: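 Quantitative HTS of the LOPAC library used NTP ERR reporter cells treated 18 h at 37 C. Signal is luminescence after One-Glo addition and a 30 min room-temperature incubation.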

[4] = system: estrogen-related receptor alpha (ERRalpha) with PGC-1alpha coactivator, human; test: qHTS assay to identify small molecule antagonists of the estrogen related receptor signaling pathway with the pleiotropic PPARgamma coactivator (PGC) (AID 1224821; calls by dose curve;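 also: series mostly up to about 46 µM; lower luminescence signal means antagonism of PGC/ERR signalling; nearly all actives have a fitted effect of over 50% in size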)
Summary of the method: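 Quantitative HTS for antagonism: PGC/ERR cells received compounds after 6 h attachment and were incubated 18 h at 37 C, with luminescence (One-Glo) as the endpoint.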

[5] = qHTS assay to identify small molecule agonists of the estrogen related receptor signaling pathway with the pleiotropic PPARgamma coactivator (PGC) (AID 1224823)
Summary of the method: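 Cell-based luciferase assay in the NTP-supplied PGC/ERR line, 2,000 cells/well; 18 h compound exposure at 37 C, luminescence after One-Glo.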

[6] = qHTS assay to identify small molecule antagonists of the estrogen related receptor signaling pathway with the pleiotropic PPARgamma coactivator (PGC) cell viability counter screen (AID 1224822; also: potency is read from the fitted curve at half-maximal effect)
Summary of the method: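 PGC/ERR cells rested 6 h, then compound-treated 17.5 h at 37 C. CellTiter-Fluor added for 30 min at 37 C, viability measured by fluorescence intensity.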

Measured: Potency

NC1CCc2cc(O)c(O)cc2C1 (stereo unspecified)
not listed: [6]
inactive: all other assays above

N=C(N)c1ccc(CS(=O)(=O)F)cc1
inactive: all assays above

CCCN1CCc2cc(O)cc3c2[C@H]1Cc1ccc(O)c(O)c1-3
inactive: [4]

NC(N)=Nc1ccc2[nH]c3c(c2c1)C[C@@]1(O)[C@H]2Cc4ccc(O)c5c4[C@@]1(CCN2CC1CC1)[C@H]3O5
inactive: [4]

C[C@H](N)CN1CCc2ccc(Br)cc21
not listed: [3]
inactive: all other assays above

[Cl-].[Cl][Pt].[NH2-].[NH2-].c1ccncc1
inactive: [1] | [6]

O=C1CC[C@@]2(O)C3Cc4ccc(O)c5c4C2(CCN3CC2CC2)[C@H]1O5 (stereo partly specified)
inactive: [1] | [6]

C[N+]1(C)C2CCC1CC(OC(=O)C(CO)c1ccccc1)C2 (stereo unspecified)
inactive: [1] | [6]

Ic1ccccc1CNC1C2CCN(CC2)C1C(c1ccccc1)c1ccccc1 (stereo unspecified)
inactive: [3] | [5]
active: [1] 19.6 µM | [6] 19.6 µM

CC(=O)[C@H]1CCC2C3CC[C@H]4C[C@H](O)CC[C@]4(C)C3CC[C@@]21C (stereo partly specified)
not listed: [2]
inactive: all other assays above

Nc1cc2c(ncn2CCOCP(=O)(O)O)c(=O)[nH]1
not listed: [2]
inactive: all other assays above

NC(=O)c1ccc(OCC(O)CN2CC=C(c3ccc(F)cc3)CC2)cc1 (stereo unspecified)
not listed: [2]
inactive: all other assays above

CCCN1CCc2cccc3c2[C@H]1Cc1ccc(O)c(O)c1-3
inactive: [1] | [2] | [3] | [5]

C=CCN1CC[C@]23CCCCC2[C@H]1Cc1ccc(O)cc13 (stereo partly specified)
not listed: [3]
inactive: all other assays above

CN1CC[C@@]2(C)c3cc(OC(=O)Nc4ccccc4)ccc3N(C)[C@@H]12
inactive: [1] | [2] | [4] | [5]
